PubChem BioAssay (EPA / NIEHS)
Inconclusive results are not listed. Calls of active or inactive are those of the source. The calls were made as follows, unless noted: active = hit-call score of the fitted dose curve at least 0.9, where 1 is the maximum; inconclusive = response in the unintended direction; inactive = score below 0.9.

How the values were obtained:
[1] = target: zebrafish Thyroid Hormone Receptor beta (TRb), thrb (gene 30607) (UniProt Q9PVE4); experiment: ATG_zfTRb_XSP2: Attagene TRANS-FACTORIAL Multi-Species (XSP1) HepG2 Assay for zebrafish Thyroid Hormone Receptor beta (TRb) (AID 2283836)
Chain of zebrafish Thyroid Hormone Receptor beta (TRb), thrb (gene 30607) (Q9PVE4 whole entry, looked up): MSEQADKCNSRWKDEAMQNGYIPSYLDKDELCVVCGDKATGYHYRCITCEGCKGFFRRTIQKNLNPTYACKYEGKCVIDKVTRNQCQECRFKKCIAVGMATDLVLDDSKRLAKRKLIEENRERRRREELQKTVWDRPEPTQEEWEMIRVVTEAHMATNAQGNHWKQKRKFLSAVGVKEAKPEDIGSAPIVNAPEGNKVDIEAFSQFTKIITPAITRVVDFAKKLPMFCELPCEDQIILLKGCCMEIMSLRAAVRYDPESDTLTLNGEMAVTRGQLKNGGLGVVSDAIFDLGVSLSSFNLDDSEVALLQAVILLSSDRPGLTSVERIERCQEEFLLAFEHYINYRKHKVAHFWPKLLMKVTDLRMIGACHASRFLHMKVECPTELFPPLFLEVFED
How it was run: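 Multiplexed trans-activation in HepG2 cells, 24 h treatment, with reporter mRNA read by RT-PCR and capillary electrophoresis. Gain-of-signal against DMSO.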

[2] = target: frog Thyroid hormone Receptor alpha (TRa), thra-a (gene 397942) (UniProt P15204); experiment: ATG_frTRa_XSP2: Attagene TRANS-FACTORIAL Multi-Species (XSP2) HepG2 Assay for frog Thyroid hormone Receptor alpha (TRa) (AID 2283839)
Chain of frog Thyroid hormone Receptor alpha (TRa), thra-a (gene 397942) (P15204 whole entry, looked up, the tested form may be a part): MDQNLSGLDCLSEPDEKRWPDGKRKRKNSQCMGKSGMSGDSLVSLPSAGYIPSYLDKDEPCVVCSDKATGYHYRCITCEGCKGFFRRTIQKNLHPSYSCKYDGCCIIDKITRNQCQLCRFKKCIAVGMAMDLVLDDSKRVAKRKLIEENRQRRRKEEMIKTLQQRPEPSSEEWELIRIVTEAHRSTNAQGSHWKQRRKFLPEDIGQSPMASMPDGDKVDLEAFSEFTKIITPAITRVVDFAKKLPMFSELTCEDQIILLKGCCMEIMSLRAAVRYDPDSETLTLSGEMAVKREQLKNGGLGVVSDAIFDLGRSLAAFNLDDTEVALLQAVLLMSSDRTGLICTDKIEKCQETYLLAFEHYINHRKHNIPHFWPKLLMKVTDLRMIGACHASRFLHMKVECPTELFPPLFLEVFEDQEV
How it was run: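 HepG2 cells transiently transfected with multiplexed GAL4-UAS reporter units expressing chimeric frog TRα-Gal4; reporter mRNA read 24 h after dosing by RT-PCR, FAM-labelled primer extension, HpaI digest and capillary electrophoresis. Gain of signal fitted versus DMSO.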

[3] = target: human Thyroid hormone Receptor beta (TRb), THRB (gene 7068) (UniProt P10828); experiment: ATG_hTRb_XSP2: Attagene TRANS-FACTORIAL Multi-Species (XSP2) HepG2 Assay for human Thyroid hormone Receptor beta (TRb) (AID 2283840);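 also: actives raise reporter mRNA so potency reflects agonist-like gain of signal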
Chain of human Thyroid hormone Receptor beta (TRb), THRB (gene 7068) (P10828 whole entry, looked up, the tested form may be a part): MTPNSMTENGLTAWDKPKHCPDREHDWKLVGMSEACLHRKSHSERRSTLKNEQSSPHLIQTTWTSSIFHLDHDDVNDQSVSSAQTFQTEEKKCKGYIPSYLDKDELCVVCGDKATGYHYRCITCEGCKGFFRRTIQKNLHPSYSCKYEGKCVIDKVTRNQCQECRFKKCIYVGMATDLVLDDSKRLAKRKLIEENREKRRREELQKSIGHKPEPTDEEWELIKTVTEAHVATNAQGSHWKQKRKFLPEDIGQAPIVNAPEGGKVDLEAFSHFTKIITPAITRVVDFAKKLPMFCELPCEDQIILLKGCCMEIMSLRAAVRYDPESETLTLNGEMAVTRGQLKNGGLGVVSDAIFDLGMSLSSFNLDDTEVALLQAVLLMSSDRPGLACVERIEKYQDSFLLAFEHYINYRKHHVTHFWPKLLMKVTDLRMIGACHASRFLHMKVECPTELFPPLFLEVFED
How it was run: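 HepG2 cells were transiently transfected with GAL4-UAS multiplexed reporter units expressing chimeric NR-Gal4 proteins, dosed 24 h; reporter mRNA was quantified by RT-PCR, fluorescent labeling, HpaI digestion and capillary electrophoresis, fitted for gain of signal versus DMSO.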

[4] = test system: Sodium/Iodide Symporter (NIS), SLC5A5 (gene 6528); experiment: CPHEA_Stoker_NIS_Inhibition_RAIU: CPHEA's Radioactive Iodide Uptake (RAIU) Assay for Sodium/Iodide Symporter (NIS) Inhibition, Stoker and Laws Labs (AID 2283841)
How it was run: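 Iodide uptake through human NIS is measured in an engineered HEK293T line. Cells take up 125I (329pM final) for 2 hours at room temperature alongside chemicals at 0.001–100uM. Retained radioactivity is counted, and the signal is expressed against DMSO controls.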

[5] = CPHEA_Stoker_NIS_Cytotoxicity: Cytotoxicity Assessment for CPHEA's Radioactive Iodide Uptake (RAIU) Assay for Sodium/Iodide Symporter (NIS) Inhibition, Stoker and Laws Labs (AID 2283897)
How it was run: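 ATP luminescence (Cell Titer Glo) measured viability, with loss of signal normalized to DMSO controls. Cells: hNIS-HEK293T-EPA, seeded 40 hours prior. Dosing: 0.001–100uM, 2 hours, room temperature, uptake buffer pH 7.4.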

PGR (gene 5241) [6] = target: PGR (gene 5241) (UniProt P06401); experiment: TOX21_PR_BLA_Followup_Agonist_ratio: Tox21 HEK293 Progesterone Receptor (PR) Agonism Beta-lactamase Follow-Up Assay, Ratio (AID 2283933)
Chain of PGR (gene 5241) (P06401 whole entry, looked up): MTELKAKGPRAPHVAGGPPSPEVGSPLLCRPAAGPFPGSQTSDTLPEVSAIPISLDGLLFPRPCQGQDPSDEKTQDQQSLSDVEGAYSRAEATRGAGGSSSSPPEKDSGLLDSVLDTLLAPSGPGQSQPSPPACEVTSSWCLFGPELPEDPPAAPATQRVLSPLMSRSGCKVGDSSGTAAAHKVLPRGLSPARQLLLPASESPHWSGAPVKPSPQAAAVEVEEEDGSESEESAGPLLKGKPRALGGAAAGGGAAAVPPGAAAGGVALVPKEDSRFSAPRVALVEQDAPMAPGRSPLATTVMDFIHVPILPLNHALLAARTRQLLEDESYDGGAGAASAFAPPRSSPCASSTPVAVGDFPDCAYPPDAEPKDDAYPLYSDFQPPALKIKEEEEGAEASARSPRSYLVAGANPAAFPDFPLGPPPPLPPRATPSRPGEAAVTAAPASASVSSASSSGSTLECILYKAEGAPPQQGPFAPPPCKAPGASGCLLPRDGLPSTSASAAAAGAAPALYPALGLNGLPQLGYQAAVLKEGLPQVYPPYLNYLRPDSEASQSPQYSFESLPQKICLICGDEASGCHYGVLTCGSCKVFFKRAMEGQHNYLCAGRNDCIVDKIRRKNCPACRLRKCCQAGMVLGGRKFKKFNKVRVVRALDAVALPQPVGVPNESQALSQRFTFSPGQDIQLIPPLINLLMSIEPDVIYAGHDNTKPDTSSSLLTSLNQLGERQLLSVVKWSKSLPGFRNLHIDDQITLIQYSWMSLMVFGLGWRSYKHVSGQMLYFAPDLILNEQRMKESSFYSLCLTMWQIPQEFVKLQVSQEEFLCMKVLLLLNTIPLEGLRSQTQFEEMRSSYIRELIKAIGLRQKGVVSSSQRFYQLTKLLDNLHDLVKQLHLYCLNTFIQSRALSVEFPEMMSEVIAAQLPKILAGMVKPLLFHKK
How it was run: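 Ratio-based beta-lactamase reporter signal after 16 hr compound treatment of PR-UAS-bla HEK293T cells at 37C. Substrate loading lasted 2 hr at room temperature.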

PGR (gene 5241) [7] = target: PGR (gene 5241) (UniProt P06401); experiment: TOX21_PR_BLA_Followup_Antagonist_ratio: Tox21 HEK293 Progesterone Receptor (PR) Antagonism Beta-lactamase Follow-Up Assay, Ratio (AID 2283934);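 also: PR-UAS-bla HEK293T cells stimulated with 1 nM R5020 agonist for 16 hr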
How it was run: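 Measured in PR-UAS-bla HEK293T cells co-treated with compound and 1 nM promegestone for 16 hr; beta-lactamase ratio read after 2 h FRET substrate loading, with parallel CellTiter-Glo cytotoxicity.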

[8] = TOX21_PR_BLA_Followup_Agonist_viability: Viability Assessment in the Tox21 HEK293 Progesterone Receptor (PR) Agonism Beta-lactamase Follow-Up Assay (AID 2283935);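 also: signal loss means lower viability so actives are cytotoxic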
How it was run: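 Viability is read as CellTiter-Glo luminescence, where loss of signal indicates cytotoxicity. The cells are PR-UAS-bla HEK293T given compounds for 16 hr at 37C and 5% CO2, in the same wells used for the bla readout.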

[9] = TOX21_PR_BLA_Followup_Antagonist_viability: Viability Assessment in the Tox21 HEK293 Progesterone Receptor (PR) Antagonism Beta-lactamase Follow-Up Assay (AID 2283936);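 also: cells exposed to compound with R5020 agonist for 16 h; hits lower the luminescence signal meaning cytotoxicity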
How it was run: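 PR-UAS-bla HEK293T cells in medium with 2% charcoal-stripped FBS were treated with compounds plus R5020 for 16 hr at 37C. After the beta-lactamase read, CellTiter-Glo was added to the same wells and luminescence read after 30 min at room temperature.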

[10] = target: human Thyroid hormone Receptor alpha (TRa), THRA (gene 7067) (UniProt P10827); experiment: ATG_hTRa_XSP2: Attagene TRANS-FACTORIAL Multi-Species (XSP2) HepG2 Assay for human Thyroid hormone Receptor alpha (TRa) (AID 2283838)
Chain of human Thyroid hormone Receptor alpha (TRa), THRA (gene 7067) (P10827 whole entry, looked up, the tested form may be a part): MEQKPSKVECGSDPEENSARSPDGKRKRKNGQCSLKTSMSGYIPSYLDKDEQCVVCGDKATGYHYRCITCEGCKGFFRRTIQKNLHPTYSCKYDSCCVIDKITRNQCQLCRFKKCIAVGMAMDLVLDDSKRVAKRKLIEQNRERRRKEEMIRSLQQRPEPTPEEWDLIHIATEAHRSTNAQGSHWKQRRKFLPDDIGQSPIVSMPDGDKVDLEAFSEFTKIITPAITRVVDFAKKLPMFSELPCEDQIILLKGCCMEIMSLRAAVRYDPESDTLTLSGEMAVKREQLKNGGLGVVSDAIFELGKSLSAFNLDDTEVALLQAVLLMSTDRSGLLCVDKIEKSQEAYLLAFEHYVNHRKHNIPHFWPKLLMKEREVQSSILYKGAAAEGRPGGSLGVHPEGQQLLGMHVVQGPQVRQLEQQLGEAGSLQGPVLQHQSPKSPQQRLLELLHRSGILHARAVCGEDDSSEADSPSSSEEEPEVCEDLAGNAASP
How it was run: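 Gain-of-signal in reporter mRNA, relative to DMSO, after 24 h dosing of transfected HepG2; quantitation by RT-PCR fragment analysis on capillary electrophoresis.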

[11] = CEETOX_H295R_11DCORT_noMTC: CeeTox H295R High-throughput Steroidogenesis Assay for 11-Deoxycortisol (11DCORT), maximum tolerated concentration (MTC) filtered results only (AID 2283911; active = hit-call score of the fitted dose curve at least 0.9, where 1 is the maximum; inactive = score below 0.9); settings: actives raise or lower the signal
How it was run: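 HPLC-MS/MS read-out of 11-deoxycortisol after MTBE extraction of H295R medium. Cells: forskolin 10 uM pre-stimulation 48 h, chemical 48 h, 0.1% DMSO final. Bidirectional fit vs DMSO baseline; no MTC filtering.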

[12] = CEETOX_H295R_OHPREG_noMTC: CeeTox H295R High-throughput Steroidogenesis Assay for OH-Pregnenolone (OHPREG), maximum tolerated concentration (MTC) filtered results only (AID 2283912; active = hit-call score of the fitted dose curve at least 0.9, where 1 is the maximum; inactive = score below 0.9); settings: actives raise or lower the signal
How it was run: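 Medium 17alpha-hydroxypregnenolone quantified by reverse-phase HPLC-MS/MS after 48 h chemical exposure of forskolin-prestimulated (10 uM, 48 h) H295R, 0.1% DMSO final. Fitting bidirectional relative to DMSO; no maximum-tolerated-concentration filtering applied.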

[13] = CEETOX_H295R_OHPROG_noMTC: CeeTox H295R High-throughput Steroidogenesis Assay for OH-Progesterone (OHPROG), maximum tolerated concentration (MTC) filtered results only (AID 2283914; active = hit-call score of the fitted dose curve at least 0.9, where 1 is the maximum; inactive = score below 0.9); settings: actives raise or lower the signal
How it was run: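 After 48 h forskolin (10 uM) prestimulation, H295R adrenal cells received test chemical in 0.1% DMSO for 48 h. Medium 17alpha-hydroxyprogesterone was MTBE-extracted and measured by HPLC-MS/MS; gain or loss relative to DMSO, no MTT-based MTC filtering.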

[14] = CEETOX_H295R_CORTISOL_noMTC: CeeTox H295R High-throughput Steroidogenesis Assay for Cortisol, maximum tolerated concentration (MTC) filtered results only (AID 2283916; active = hit-call score of the fitted dose curve at least 0.9, where 1 is the maximum; inactive = score below 0.9); settings: actives raise or lower the signal
How it was run: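 Cortisol secretion measured by LC-MS/MS after 48 h chemical treatment (final 0.1% DMSO) of forskolin-primed (10 uM, 48 h) H295R cells; gain or loss fitted relative to DMSO, without maximum-tolerated-concentration filtering.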

[15] = CEETOX_H295R_CORTIC_noMTC: CeeTox H295R High-throughput Steroidogenesis Assay for Corticosterone (CORTIC), maximum tolerated concentration (MTC) filtered results only (AID 2283917; active = hit-call score of the fitted dose curve at least 0.9, where 1 is the maximum; inactive = score below 0.9); settings: actives raise or lower the signal
How it was run: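 Human adrenal H295R cells were prestimulated 48 h with 10 uM forskolin, then exposed 48 h to chemical in 0.1% DMSO. Medium corticosterone was MTBE-extracted and quantified by HPLC-MS/MS; bidirectional fits versus DMSO, concentrations not MTC-filtered.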

[16] = CEETOX_H295R_DOC_noMTC: CeeTox H295R High-throughput Steroidogenesis Assay for DOC, maximum tolerated concentration (MTC) filtered results only (AID 2283918; active = hit-call score of the fitted dose curve at least 0.9, where 1 is the maximum; inactive = score below 0.9); settings: actives raise or lower the signal
How it was run: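 11-Deoxycorticosterone secreted by human adrenal H295R cells quantified by HPLC-MS/MS after 48 h chemical exposure (0.1% DMSO), following 48 h 10 uM forskolin prestimulation. Concentrations not filtered by MTT-derived MTC; bidirectional fitting.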

[17] = CEETOX_H295R_PROG_noMTC: CeeTox H295R High-throughput Steroidogenesis Assay for Progesterone (PROG), maximum tolerated concentration (MTC) filtered results only (AID 2283920; active = hit-call score of the fitted dose curve at least 0.9, where 1 is the maximum; inactive = score below 0.9); settings: actives raise or lower the signal
How it was run: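 Progesterone secreted into medium was measured by HPLC-MS/MS after MTBE extraction, following 48 h chemical exposure (0.1% DMSO) of forskolin-prestimulated (10 uM, 48 h) H295R adrenal cells. Gain or loss fitted against DMSO; no MTC filtering.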

[18] = CEETOX_H295R_ESTRADIOL_noMTC: CeeTox H295R High-throughput Steroidogenesis Assay for Estradiol, maximum tolerated concentration (MTC) filtered results only (AID 2283919; active = hit-call score of the fitted dose curve at least 0.9, where 1 is the maximum; inactive = score below 0.9); settings: actives raise or lower the signal
How it was run: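 Readout: dansyl-derivatized estradiol quantified by LC-MS/MS in medium from H295R cells dosed 48 h (0.1% DMSO) following 48 h forskolin (10 uM) prestimulation. Gain or loss of signal fitted against DMSO; no MTC filtering applied.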

[19] = CEETOX_H295R_ESTRONE_noMTC: CeeTox H295R High-throughput Steroidogenesis Assay for Estrone, maximum tolerated concentration (MTC) filtered results only (AID 2283921; active = hit-call score of the fitted dose curve at least 0.9, where 1 is the maximum; inactive = score below 0.9); settings: actives raise or lower the signal
How it was run: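 Estrone in spent medium, quantified by tandem MS following dansyl chloride derivatization, after 48 h chemical exposure (0.1% DMSO) of forskolin-prestimulated (10 uM, 48 h) H295R cells; concentrations not MTC-filtered, bidirectional fit against DMSO.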

[20] = ATG_XTT_Cytotoxicity_XSP2: Cytotoxicity Assessment in the Attagene TRANS-FACTORIAL Multi-Species (XSP2) HepG2 Assay (AID 2283837)
How it was run: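 XTT-based cell number read-out in human HepG2 liver cells carrying transfected reporter units, measured 24 h after chemical dosing. Activity is signal loss versus DMSO baseline.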

Measured: AC50

CC(C)(c1ccc(O)cc1)c1ccc(O)cc1
active: PGR (gene 5241) [7] 32.9 µM
inactive: [1] | [2] | [3] | [4] | [5] | PGR (gene 5241) [6] | [8] | [9]

C#C[C@]1(O)CC[C@H]2[C@@H]3CCC4=CC(=O)CC[C@@H]4[C@H]3CC[C@@]21CC
active: [3] 1.44 µM
inactive: [1] | [10] | [2]

CCCCCOC(=O)COc1cc(N2C(=O)C3=C(CCCC3)C2=O)c(F)cc1Cl
inactive: [4] | [5]

CCCCCCC(C)OC(=O)COc1nc(F)c(Cl)c(N)c1Cl (stereo unspecified)
inactive: [5]
active: [4] 11.3 µM

C=CCOC(Cn1ccnc1)c1ccc(Cl)cc1Cl (stereo unspecified)
inactive: [1] | [10] | [4] | [5]

CCCCC(CC)COC(=O)c1ccccc1C(=O)O (stereo unspecified)
inactive: [2] | [11] | [12] | [13] | [14] | [15] | [16] | [17]

CC1(C)C(C=C(Cl)Cl)C1C(=O)OCc1cccc(Oc2ccccc2)c1 (stereo unspecified)
active: [3] 100 µM
inactive: [10] | [2]

CCOC(=O)C(C)Oc1ccc(Oc2nc3ccc(Cl)cc3o2)cc1 (stereo unspecified)
inactive: [4] | [5]

S=C([S-])NCCNC(=S)[S-].[Mn+2]
inactive: [4] | [5]

CCOC(=O)COc1cc(-n2ncc(C(F)(F)F)c(C)c2=O)c(F)cc1Cl
inactive: [4] | [5]

C[C@]12C[C@H](O)[C@H]3[C@@H](CCC4=CC(=O)CC[C@@]43C)[C@@H]1CC[C@@H]2C(=O)CO
inactive: [8] | [9]

COC(=O)c1ccccc1C(=O)O
inactive: [11] | [12] | [13] | [14] | [15] | [16] | [18] | [17] | [19]

CSC(=O)c1cccc2nnsc12
inactive: [1] | [3] | [4] | [5]

CCN(Cc1c(F)cccc1Cl)c1c([N+](=O)[O-])cc(C(F)(F)F)cc1[N+](=O)[O-]
inactive: [1] | [20] | [10] | [2] | [3] | [4] | [5]

CC(=O)S[C@@H]1CC2=CC(=O)CC[C@]2(C)[C@H]2CC[C@@]3(C)[C@@H](CC[C@@]34CCC(=O)O4)[C@H]12
inactive: [1] | [10] | [2] | [3]

O=C(O)c1ccccc1
inactive: [4] | [5]
